Source: PubChem (National Center for Advancing Translational Sciences (NCATS))
Compounds with a hit are over-represented: about 12% of the library has one in this group of screens.
BAZ2B inh: qHTS Assay for Inhibitors of BAZ2B; Bromodomain adjacent to zinc finger domain protein 2B (Homo sapiens), Q9UIF8; AlphaScreen BAZ2B-H3K14Ac peptide displacement; Potency, µM (doses to about 114 µM), without a hit: top-dose activity change, negative = inhibition, most hits filed as inhibitors; 360,000 tested, 4.4% active; also: % is scaled to controls: 0 for no effect and ±100 for the full control effect; nearly all actives have a fitted effect of over 60% in size
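Protein-peptide AlphaScreen: BAZ2B 50 nM, b-H3K14Ac 50 nM, 1x PBS pH 7.4 + 0.01% Tween-20. Preincubation 30 min RT; cpd 30 min RT (top 110 uM); beads 20 min RT, light-protected.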
HP1b binding inh: HTS for Inhibitors of HP1-beta Chromodomain Interactions with Methylated Histone Tails; Chromobox protein homolog 1 (Homo sapiens), P83916; AlphaScreen HP1-beta / biotin-H3K9me3 peptide binding; Potency, µM (series often up to 114 µM), for inactives: at the top dose activity change, negative = inhibition, actives largely listed as inhibitors; 390,000 tested, 0.56% active; AID 540317, 2011; also: nearly all actives have a fitted effect of over 70% in size
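AlphaScreen: HP1-beta (50 nM) preformed 30 min with biotin-H3(1-18)K9me3 peptide (50 nM) in PBS pH 7.4, 0.01% Tween-20. Compound added for 30 min at RT, then streptavidin donor/nickel chelate acceptor beads (10 ug/mL) for 30 min.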
Sfp PPTase inh: qHTS Assay for Inhibitors of Bacillus subtilis Sfp phosphopantetheinyl transferase (PPTase). Biochemical Sfp PPTase activity, qHTS. 310,000 tested, 3.5% active. Potency, µM, for the others: largest response in the series, negative = inhibition, actives largely listed as inhibitors. AID 1490, 2009. 4'-phosphopantetheinyl transferase ffp (Bacillus subtilis), Q9F4F7;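 also: the enzyme is Sfp with the accession as filed and its product quenches rhodamine fluorescence; 0% = enzyme reaction without inhibitor and -100% = no enzyme wells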
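Sfp 15 nM + cpd, 15 min RT; start w/ rhodamine-CoA 5 uM, BHQ-2-YbbR 12.5 uM (final); 50 mM Hepes pH 7.6, 10 mM MgCl2, 0.01% NP-40, 0.01% BSA; read 525/598 nm at 0 and 30 min.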
JMJD2A Tudor: qHTS Assay for Inhibitors of JMJD2A-Tudor Domain | Potency, µM (series often up to 114 µM), for inactives: at the highest dose activity change, negative = inhibition, hits mostly inhibitors | AlphaScreen JMJD2A-Tudor / H3K4me3 peptide binding | 390,000 tested, 4.4% active | Lysine-specific demethylase 4A (Homo sapiens), O75164; also: % is scaled to controls: 0 for no effect and ±100 for the full control effect; nearly all actives have a fitted effect of over 50% in size
Target sequence (O75164 whole entry, looked up, the tested form may be a part): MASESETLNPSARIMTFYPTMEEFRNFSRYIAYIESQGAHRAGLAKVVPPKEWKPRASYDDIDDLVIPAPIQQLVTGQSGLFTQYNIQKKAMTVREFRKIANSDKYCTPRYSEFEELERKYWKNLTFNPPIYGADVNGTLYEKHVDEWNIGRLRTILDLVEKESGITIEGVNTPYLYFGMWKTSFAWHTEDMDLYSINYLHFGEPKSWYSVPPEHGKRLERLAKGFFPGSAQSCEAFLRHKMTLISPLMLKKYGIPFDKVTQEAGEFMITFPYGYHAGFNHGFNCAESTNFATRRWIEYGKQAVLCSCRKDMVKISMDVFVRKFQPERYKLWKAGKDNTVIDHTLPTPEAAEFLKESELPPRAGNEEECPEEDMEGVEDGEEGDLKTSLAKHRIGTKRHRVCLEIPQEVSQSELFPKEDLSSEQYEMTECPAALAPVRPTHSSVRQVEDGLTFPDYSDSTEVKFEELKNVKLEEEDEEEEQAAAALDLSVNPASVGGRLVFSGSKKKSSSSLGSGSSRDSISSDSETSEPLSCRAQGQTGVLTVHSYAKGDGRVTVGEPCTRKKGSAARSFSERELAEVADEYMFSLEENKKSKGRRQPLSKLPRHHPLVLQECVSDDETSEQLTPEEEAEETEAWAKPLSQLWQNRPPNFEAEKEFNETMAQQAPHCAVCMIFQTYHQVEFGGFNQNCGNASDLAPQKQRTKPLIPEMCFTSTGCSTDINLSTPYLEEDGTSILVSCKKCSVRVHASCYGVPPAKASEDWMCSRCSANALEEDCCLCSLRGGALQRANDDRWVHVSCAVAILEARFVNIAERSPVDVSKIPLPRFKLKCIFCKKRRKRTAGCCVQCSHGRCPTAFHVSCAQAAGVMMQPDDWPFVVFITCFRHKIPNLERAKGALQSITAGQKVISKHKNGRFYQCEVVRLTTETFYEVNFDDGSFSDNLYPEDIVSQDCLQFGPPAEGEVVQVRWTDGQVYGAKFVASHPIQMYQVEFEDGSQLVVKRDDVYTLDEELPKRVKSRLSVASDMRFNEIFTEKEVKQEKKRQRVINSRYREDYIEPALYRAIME
G9a block: qHTS Assay for Inhibitors of Histone Lysine Methyltransferase G9a. G9a H3K9 monomethylation, AlphaScreen, 2 h. Potency, µM (doses to about 102 µM), for inactives: at the highest dose activity, negative = inhibition, usual class: inhibitors. 350,000 tested, 8.8% active; also: % is scaled to controls: 0 for no effect and ±100 for the full control effect; nearly all actives have a fitted effect of over 75% in size
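AlphaScreen detection with an anti-monomethyl H3K9 antibody quantified product after a 2 h room-temperature reaction containing 500 nM biotinylated H3K9 peptide, 20 µM SAM and 20 nM enzyme, which had been preincubated 15 min with compound.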
The depositor's hits bear a star; ? = inconclusive; . = not tested or not shown; [ ] = another dose, or the depositor's remark. Calls follow the shape of the dose curve; as a rule, active = well fitted curve in the direction sought with a large enough effect; inconclusive = small, poorly fitted or top-dose-only effect, or another doubt; inactive = no such curve, though single readings can be large; an effect the other way counts as inactive or inconclusive. Potency is read from the fitted curve at half-maximal effect.

SMILES | BAZ2B inh | HP1b binding inh | Sfp PPTase inh | JMJD2A Tudor | G9a block
CC1(C)Cc2c(sc3c2c(=N)n(Cc2ccco2)c(=O)n3Cc2ccccc2)CO1 | 79.4µM* | -7.0% | -13.3% | -7.5%[11.4 µM] | ?
CC(=O)c1ccc(NC(=O)COC(=O)c2ccccc2N=Nc2ccc(N(C)C)cc2)cc1 | 5.01µM* | 31.6µM* | 12.5% | 12.6µM* | 12.6µM*
Cc1ccc(S(=O)(=O)NCCc2sc3nc(-c4ccccc4)nn3c2C)cc1C | 0.3% | 23.3% | . | -2.3% | 12.1%[59 µM]
Nc1ccc(S(=O)(=O)Nc2nccs2)cc1N=Nc1ccccc1[N+](=O)[O-] | . | 39.8µM* | . | 39.8µM* | .
CCn1c(=O)cc(SCC(=O)NCc2ccco2)c2ccccc21 | -37.3% | 15.8% | ? | -16.2% | -24.6%[59 µM]
Nc1nc(-c2ccc(Cl)cc2)nc(-c2ccc(Cl)cc2)n1 | 2.5% | 73.6% | 3.7% | -3.4% | -7.4%[59 µM]
CCOc1ccc(C2/C(=C(\O)c3ccc4c(c3)OCCO4)C(=O)C(=O)N2CCCn2ccnc2)cc1OC (centres undefined) | -19.5% | 27.0% | 14.5% | -23.3% | -7.3%
C=CCNCCCCOc1ccc(OCC)cc1 | 5.0% | 17.8% | 15.0% | -16.1% | 5.5%[12.7 µM]
O=C(CN1CC[C@@]2(O)CCCC[C@H]2[C@@H]1c1ccc(F)cc1)NCc1ccco1 | -18.4% | -9.0% | -13.5% | -12.8% | -1.1%[12.7 µM]
COc1cccc([C@@H]2Oc3ccc(OC)cc3C(=O)[C@H]2OC(=O)NC2CCCC2)c1 | . | . | 1.4% | . | .
Clc1ccc(-c2csc(Nc3ccccc3)[n+]2Cc2ccco2)c(Cl)c1 | 25.1µM* | ? | ? | -36.0% | 31.6µM*
N#Cc1ccc(-c2ccc(F)cc2)nc1Sc1ccc(F)cc1 | 7.4% | 35.8% | 15.8% | -17.3% | 20.7%
CCN(CC)CCN1C(=O)C(=O)/C(=C(/O)c2c(C)[nH]c(C(=O)OC)c2C)C1c1ccco1 (centres undefined) | -36.5% | 14.3% | 9.0% | ? | ?
Cc1ccc(C(=O)N/N=C\c2cc3c(cc2Br)OCO3)cn1 | 10.7% | 24.4% | 29.4% | -4.9% | 10.0%
CCOC(=O)CC1=C(C(=O)OCC)C(c2cccs2)C(C#N)=C(N)O1 (centres undefined) | -38.6% | 20.3% | -7.2% | -8.3% | -28.6%[59 µM]
O=C(COc1ccccc1)NCCSCc1ccco1 | ? | -0.7% | -5.1% | ? | -10.3%[59 µM]
Cc1cc(C)c2nc(N(Cc3cccnc3)C(=O)CCOc3ccccc3)sc2c1 | -1.9% | 33.5% | . | 3.2% | -1.4%[59 µM]
CCn1c(=O)n(CC)c2cc(N3CCCC3)c(NC(=O)c3ccccc3C)cc21 | ? | -1.8% | -9.9% | ? | 50.1µM*
COc1ccc(C(=O)/C(=C/c2cccs2)c2nc3ccccc3o2)cc1 | -32.9% | ? | -6.5% | 44.7µM* | ?
Cn1cccc1CC(=O)N/N=C/c1ccc(Cl)c([N+](=O)[O-])c1 | 39.8µM* | 5.1% | -15.6% | -28.5% | 50.1µM*
O=C(Cc1ccc(Cl)c(Cl)c1)Nc1ccc(S(=O)(=O)Nc2ncccn2)cc1 | -12.1% | 32.6% | -5.5% | 20µM* | ?
COc1ccc(/C=C/C(=O)c2ccncc2)c2ccccc12 | -38.3% | 38.5% | ? | 56.2µM* | ?
CC1(C)CC[C@]2(C(=O)O[C@@H]3OC(CO)[C@@H](O)[C@H](O)[C@H]3O)CC[C@]3(C)C(=CCC4[C@@]5(C)CC[C@H](O[C@@H]6OC(C(=O)O)[C@@H](O)[C@H](O)[C@H]6O)C(C)(C)C5CC[C@]43C)[C@@H]2C1 (some centres undefined) | . | 51.9% | . | -7.2% | .
Cc1nn(Cc2ccccc2)c(C)c1C(=O)OCC(=O)c1cc(C)n(C2CC2)c1C | ? | 2.9% | -11.0% | -30.1% | -13.6%[59 µM]
O=C(CN1CCN(c2ccc(O)cc2)CC1)NCC(=O)Nc1ccc(F)c(F)c1F | -1.9% | ? | . | 44.7µM* | ?
SMILES | BAZ2B inh | HP1b binding inh | Sfp PPTase inh | JMJD2A Tudor | G9a block
COc1ccc(N2CCN(C(=O)COC(=O)CCOc3ccccc3C)CC2)cc1 | ? | -21.2% | . | ? | 31.6µM*
O=C(COc1cccnc1[N+](=O)[O-])c1ccc(Cl)s1 | 39.8µM* | ? | 2µM* | 39.8µM* | .
Oc1ccc(N=Nc2ccccc2-c2nn[nH]n2)c(O)c1 | 50.1µM* | -4.7% | 15.0% | ? | 35.5µM*
CCOC(=O)N1CCN(C(=O)CCn2c(=S)[nH]c3ccsc3c2=O)CC1 | ? | 26.0% | 56.2µM* | ? | 44.7µM*
O=[N+]([O-])c1cccc(C2Nc3cccc4cccc(c34)N2)c1 | 35.5µM* | ? | 44.7µM* | 50.1µM* | 15.8µM*
CCOc1ccc(CNc2ccc3c(c2)ncn3C(C)(C)C)cc1 | ? | -30.8% | -1.1% | ? | 79.4µM*
O=C(Nc1cccc2cccnc12)c1ccccc1[N+](=O)[O-] | 1.6%[57.1 µM] | 20.5% | . | -10.7% | -35.4%[59 µM]
Brc1ccc(CSc2nnc(-c3ccco3)o2)cc1 | 68.2% | 139.9% | 56.2µM* | 76.1% | 82.8%
CCN1C(=O)C2(C(C(=O)c3ccc(C)o3)=C(O)C(=O)N2CCCN2CCOCC2)c2ccccc21 (centres undefined) | 15.5% | 28.2% | 2.51µM* | -7.7% | ?
CC(c1ccco1)N(C(=O)c1ccccc1NS(=O)(=O)c1cccc([N+](=O)[O-])c1)c1ccccn1 (centres undefined) | -38.2% | 14.7% | ? | -23.6% | 79.4µM*
Clc1ccc(CNc2ccc(N3CCN(Cc4ccccc4)CC3)cc2)cc1 | 5.62µM* | 17.8µM* | 1.5% | 11.2µM* | 10µM*
CS/C(=N\NC(N)=O)c1ccccc1 | 3.4% | 22.9% | 22.8% | -4.1% | -1.2%[59 µM]
O=C(O)COc1ccccc1/C=C1\SC(=S)N(NC(=O)c2ccccc2O)C1=O | 14.1µM* | -1.9% | . | 3.16µM* | 36.9%[2.33 µM]
COc1ccc(CN(C)CC(=O)Nc2cc3oc4ccccc4c3cc2OC)c(OC)c1 | -30.5% | 29.5% | -18.5% | -23.6% | -49.0%[59 µM]
O=C(NC(Cc1ccccc1)C(=O)O)/C(=C\c1ccco1)NC(=O)c1ccc(Br)cc1 (centres undefined) | -10.2% | 31.1% | -64.9% | ? | .
Cn1c(-c2ccc(C(C)(C)C)cc2)n[nH]c1=S | 0.9% | -24.7% | -8.1% | 22.4µM* | 2µM*
COCCn1nnnc1CN1CCN(c2cccc(C(F)(F)F)c2)CC1 | 79.4µM* | 6.8% | -2.8% | -13.0%[11.4 µM] | ?
O=C(Cn1c(NCCO)nc2ccccc21)Nc1cccc(S(=O)(=O)N2CCCC2)c1 | . | 21.4% | . | -13.7% | .
O=C(OCC(=O)c1ccc(Cl)s1)c1cnccn1 | ? | 0.1% | 1.6% | -28.8% | 35.5µM*
COc1ccc(-n2ccnc(NCc3cccs3)c2=O)cc1OC | -27.4% | 10.8% | . | -2.6% | ?
Nc1cc2nc3ccccc3oc-2cc1=O | 44.7µM* | -24.5% | 22.4µM* | ? | .
COc1ccc2sc(N(CCN(C)C)C(=O)/C=C/c3cccs3)nc2c1 | . | 2.0% | ? | ? | ?
COCCNC(=O)C(=O)NNC(=O)COc1ccc(OC)cc1 | -38.0% | 55.3% | -8.3% | -7.2% | 25.1µM*
